Assay outcomes deposited in PubChem by National Center for Advancing Translational Sciences (NCATS).
This is a sample that favours compounds with a hit; in the whole collection about 18% have one here.
VP16 counter: Gal4-VP16 reporter inhibition counter-screen. Drosophila S2 Gal4-VP16 UAS-luciferase, luminescence, 20 h. Potency, µM (top dose mostly 53.6 µM), for the others: at the top dose activity, negative = inhibition, hits mostly inhibitors. hit rate 3.5% among 310,000;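 note: Gal4-VP16 expression switched on by copper sulfate through the metallothionein promoter; potency is the fitted concentration of half-maximal effect; nearly all actives have a fitted effect of over 50% in size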
LDHA block: LDHA (human) enzyme inhibition | activity change, % (values are at about 110 or 230 µM) | AID 1347041 | purified LDHA, NADH/diaphorase-resazurin fluorescence; stronger effect = lower value | hit rate 0.15% among 480,000 | P00338; in the data active = activity change below about -30%; inconclusive = mostly about -25% to -30%;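 note: plate controls were DMSO wells for no effect and wells without enzyme for full effect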
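LDH5 2 nM; NADH 0.06 mM, pyruvate 0.2 mM; 200 mM Tris pH 7.4, EDTA, Tween-20; 5 min RT. Detection: diaphorase 0.133 mg/mL + resazurin 37 µM, fluorescence ex540/em590 at 0 and 20 min; normalized to enzyme-free and DMSO wells.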
IL1B secr inh: inflammasome signaling inhibition, IL-1 beta readout; THP-1 LPS/ATP IL-1B secretion, AlphaLISA, 16 h; stronger effect = lower value; activity change, % at 57.5 µM; hit rate 4.7% among 360,000; in the data active = activity change below about -50%; inconclusive = mostly about -30% to -49%
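THP-1 cells pretreated 1 hr with compounds (up to 57.5 uM final), then stimulated with LPS (250 ng/mL final) plus ATP (1.25 mM final); secreted IL-1B measured by AlphaLISA after 16 hr, decreased signal indicating inhibition.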
RORg inh: ROR gamma (mouse) transcription inhibition; hit rate 5.4% among 310,000; P51450; Drosophila S2 Gal4-RORgamma UAS-luciferase reporter, 20 h; Potency, µM (doses to about 53.6 µM), without a hit: at the highest dose activity change, negative = inhibition, usual class: inhibitors; AID 2551; note: potency is the fitted concentration of half-maximal effect; nearly all actives have a fitted effect of over 60% in size
Target sequence (P51450 whole entry, looked up, the tested form may be a part): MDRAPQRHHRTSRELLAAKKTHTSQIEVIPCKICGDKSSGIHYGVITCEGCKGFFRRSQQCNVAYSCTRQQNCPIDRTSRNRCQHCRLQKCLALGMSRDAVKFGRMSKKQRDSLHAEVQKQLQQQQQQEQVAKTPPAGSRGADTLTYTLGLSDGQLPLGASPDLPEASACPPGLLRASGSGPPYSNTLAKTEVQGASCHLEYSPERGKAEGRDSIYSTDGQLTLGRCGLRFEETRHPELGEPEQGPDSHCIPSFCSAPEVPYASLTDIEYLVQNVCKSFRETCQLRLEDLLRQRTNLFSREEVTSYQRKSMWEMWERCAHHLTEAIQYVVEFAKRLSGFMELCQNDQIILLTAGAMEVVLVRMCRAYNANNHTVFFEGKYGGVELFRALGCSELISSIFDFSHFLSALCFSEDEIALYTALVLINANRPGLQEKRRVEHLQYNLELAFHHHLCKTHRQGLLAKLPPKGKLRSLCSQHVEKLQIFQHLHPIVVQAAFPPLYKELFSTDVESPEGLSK
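Stably transfected Drosophila Schneider cells are the test system, with ROR gamma fused to Gal4 and luciferase under UAS control; luminescence is read after 20 hr of 700 uM copper sulfate induction at ambient temperature.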
TDP1 cell noCPT: qHTS for Inhibitors of human tyrosyl-DNA phosphodiesterase 1 (TDP1): qHTS in cells in absence of CPT; hit rate 15% among 420,000; DT40 Tdp1-/- hTDP1 cells, no CPT, ATP luminescence, 48 h; AID 686978, 2013; Potency, µM (highest dose often 46.2 µM), inactives show at the top dose activity change, negative = growth inhibition, usual class: inhibitors; note: potency is the fitted concentration of half-maximal effect; nearly all actives have a fitted effect of over 55% in size
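DT40 Tdp1-/-;hTDP1 cells, no CPT (DMSO vehicle only), 400 cells/well; compounds pin-transferred; ≥48 hr, 37 °C; CellTiter-Glo 30 min RT dark, luminescence read.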
TDP1 cell CPT: DT40-hTDP1 cell growth loss with CPT. hit rate 12% among 420,000. AID 686979. Potency, µM (highest dose often 46.2 µM), without a hit: top-dose activity change, negative = growth inhibition, most hits filed as inhibitors. chicken DT40 Tdp1-/-;hTDP1 cells + 20 nM CPT, ATP luminescence, 48 h; note: potency is the fitted concentration of half-maximal effect; nearly all actives have a fitted effect of over 55% in size
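Chicken DT40 Tdp1-/- cells complemented with human TDP1, 400 cells/well, exposed to compounds plus 20 nM camptothecin for at least 48 h at 37 C; viability read as ATP content by CellTiter-Glo luminescence.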
Active calls of the source: *; ? = inconclusive; · = no result given; [ ] = remark or other dose. Unless noted, calls come from the whole dose curve; as a rule, active = well fitted curve in the direction sought with a large enough effect; inconclusive = small, poorly fitted or top-dose-only effect, or another doubt; inactive = no such curve, though single readings can be large; an effect the other way counts as inactive or inconclusive. Unless noted, % is set by controls: 0 for no effect and ±100 for the full control effect.

SMILES | VP16 counter | LDHA block | IL1B secr inh | RORg inh | TDP1 cell noCPT | TDP1 cell CPT
Cc1ccc(CNc2nc3c(S(=O)(=O)c4ccccc4)nnn3c3ccsc23)cc1 | · | 0.6 | · | · | -13.7% | -27.7%
Cc1ccc(-c2cnc(CCC(=O)NCc3ccco3)o2)cc1C | · | 2.8 | · | · | · | ·
NC[C@H](Cc1ccccc1)NCCCCC1CCCCC1 | · | 0.1 | -0.8 | · | ? | -23.2%
CCOC(=O)C1=C(C)Nc2ncnn2C1/C=C/c1ccccc1 (stereo not drawn) | 4.9% | 4.2 | 50.9 | -38.8% | ? | ?
Cc1nc2nc(SCC(=O)NCc3ccccc3Cl)nn2c(C)c1Cc1ccccc1 | · | -0.3 | · | · | ? | ?
c1ccc(-c2nn3c(-c4ccccc4)nnc3o2)cc1 | · | -10.7 | -51.3* | · | ? | ?
O=C1NC2(CCCCCC2)NN1c1ccc(Br)cc1 | · | 1.7 | · | · | · | ·
COc1cccc(C(=O)NC2CC3CCC(C2)N3Cc2ccccc2)c1 (stereo not drawn) | -4.7% | -1.1 | -6.3 | 13.4% | -1.3% | -7.8%
Cc1ccc(S(=O)(=O)N2CCN(C(=O)CCc3nc4ccccc4c(=O)[nH]3)CC2)c(C)c1 | · | -3.0 | ? | · | ? | ?
FC(F)(F)C(F)(F)C(F)(F)c1nc2nc(Cl)c(Cl)nc2[nH]1 | · | -5.8 | 26.7 | · | 16.4µM* | ?
COc1cc(-c2oc3cc(O)ccc3c(=O)c2O)ccc1O | -7.8% | · | · | 8.7% | ? | 20.6µM*
COC(=O)c1ccn[nH]1 | · | 3.7 | · | · | · | ·
CC(C)(C)n1nnnc1C(c1ccccc1)N1CCN(c2c(Cl)cncc2Cl)CC1 (stereo not drawn) | · | -3.9 | -12.0 | · | 16.4µM* | ?
Cc1nc(-c2cccc(S(=O)(=O)N3CCCC(C)C3)c2)cs1 (stereo not drawn) | -3.8% | 0.7 | -15.9 | -19.0% | ? | 14.6µM*
O=C(COc1ccc(F)cc1)NCc1ccc2c(c1)CCN2C(=O)c1ccc(F)cc1 | · | -8.0 | · | · | -23.4% | -18.5%
CCOc1cc(CNc2ccc(N3CCOCC3)c(C(=O)O)c2)cc(Br)c1OCC | · | 5.5 | · | · | · | ·
CCOc1ccc(-c2oc3cc(Cl)ccc3c(=O)c2O)cc1OC | · | 4.6 | · | · | · | ·
CCCCSc1nc2c(c(=O)n(C)c(=O)n2C)n1Cc1ccc(Cl)cc1 | · | -1.8 | · | · | · | ·
NC(=O)c1c(NC(=O)CN2CCN(C(=O)C3CC3)CC2)sc2c1CCC2 | · | 8.2 | · | · | · | ·
Cc1nn(CCC(=O)N2CCN(c3ccccc3)CC2)c(C)c1S(=O)(=O)N1CCCC1 | · | 0.1 | · | · | ? | 18.4µM*
CCc1ccc(-c2cc(C(F)(F)F)n3nc(C(=O)Nc4c(C)nn(Cc5ccccc5C)c4C)cc3n2)s1 | 8.7% | -1.2 | 19.1 | -14.7% | 16.4µM* | 18.4µM*
COCCN1CCC(CNCc2cn(-c3cc(C)ccc3C)nc2-c2ccccc2)C1 (stereo not drawn) | ? | -0.5 | -24.1 | ? | 6.51µM* | ?
CCOC(=O)c1sc(NC(=O)COc2ccccc2Cl)c(C(=O)OCC)c1C | · | -7.9 | · | · | ? | -9.0%
O=C(Nc1cccc(F)c1)N1CCCC2(CCN(C(=O)c3ccncc3)CC2)C1 | 4.2% | · | · | 12.9% | 0.146µM* | 0.13µM*
CC12CC3(C)CC(C)(C1)CC(C(=O)NC1=NCCS1)(C2)C3 | · | 0.0 | 22.7 | · | ? | 23.1µM*
SMILES | VP16 counter | LDHA block | IL1B secr inh | RORg inh | TDP1 cell noCPT | TDP1 cell CPT
Cc1cc(NC(=O)c2ccoc2)ccc1N1CCCC1=O | · | 11.8 | · | · | · | ·
O=C(COC(=O)c1cccs1)Nc1nc(-c2ccccc2)cs1 | 1.4% | -3.2 | -5.4 | 8.2% | ? | 2.8%
Cc1ccc(C(CC(=O)N2CCOCC2)c2ccco2)cc1 (stereo not drawn) | 20.0% | 3.4 | ? | 7.0% | ? | 16.4µM*
COc1ccc(C2c3c(ncn(CCN4CCOCC4)c3=N)Oc3ccc4ccccc4c32)cc1OC (stereo not drawn) | 12.6µM* | -5.2 | -87.5* | -107.9% | ? | ?
COC(=O)N1CCC2(CCCN(C(=O)Nc3cccc(C#N)c3)C2)CC1 | 15.9% | · | · | -10.8% | -9.1% | 0.5%
N#CC(c1ccccc1)c1ccc(C(=O)c2ccc(F)cc2)cc1 (stereo not drawn) | ? | -3.1 | 4.0 | 1.4% | 23.1µM* | -55.6%
CCCc1cc(NCCN(C)C)n2c(nc3ccccc32)c1C#N | -6.5% | 4.0 | -10.0 | -18.9%[1.91 µM] | ? | -9.1%
CCc1cnc2c(c1SCC(=O)Nc1ccccc1C)c(=O)n(C)c(=O)n2C | · | 11.0 | · | · | · | ·
CCCOc1ccccc1C(=O)Nc1nc2c(s1)CCCC2 | · | 1.1 | · | · | 18.4µM* | 20.6µM*
CCNc1ccc(S(=O)(=O)N(CC)CC)cc1NCc1c(F)cccc1Cl | · | -4.7 | · | · | · | ·
S=c1[nH]nc(-c2ccccn2)n1/N=C/c1ccc(-c2ccccc2Cl)o1 | -4.4% | -11.0 | -1.5 | 8.91µM* | ? | 22.7%
CCOc1ccc(NC(=O)Cc2ccccc2)cc1 | 0.2% | -8.8 | -6.5 | 1.2% | ? | -3.4%
CC(C(=O)N1CCNC1=O)N(C)Cc1ccccc1Cl (stereo not drawn) | · | -8.7 | · | · | · | ·
CC(C)C[C@@H](CN1CCC[C@@H]1CN1C(=O)C(=O)NC[C@@H]1Cc1ccccc1)N1C[C@H](Cc2ccc(O)cc2)N(CCc2ccccc2)C(=O)C1=O | · | -1.4 | 0.0 | · | ? | ?
COC(=O)c1ccc(CC(Cc2ccc(C(=O)OC)o2)(C(C)=O)C(C)=O)o1 | · | 1.0 | · | · | · | ·
c1ccc(CN2CCN(Cc3c[nH]c4ccccc34)CC2)cc1 | -5.4% | -1.8 | -16.1 | 7.4% | 10.3µM* | 2.06µM*
CCCOc1c(Cl)cc(C(=O)N(Cc2sccc2C)C2CCS(=O)(=O)C2)cc1Cl (stereo not drawn) | · | 6.5 | · | · | · | ·
O=C1Cc2c(-c3ccccc3)cc(-c3cccc(Cl)c3)nc2-c2ccccc2N1 | · | -1.5 | 0.0 | · | ? | 20.6µM*
CC(C)(C)OC(=O)NCCCCCNC(=O)c1nc[nH]c1C(=O)NCC(=O)OCc1ccccc1 | · | -1.1 | -8.9 | · | 14.6µM* | ?
Cc1ccc(NC(=O)CCc2ncc(-c3ccc(F)cc3)o2)c(C)c1 | · | -1.8 | · | · | · | ·
CC(CC(=O)c1cccs1)CC(=O)c1cccs1 | -1.9% | -5.4 | -7.2 | 4.2% | -6.1% | -22.3%
